# Test results: PubChem BioAssay AID1159580 (chemical genetic matrix, 2015)
# Values joined by “and” are separate entries in the source; they are usually repeats but may differ in a detail not shown here. Equal entries are not always repeated. The whole screen tested about 5,500 compounds, of which about 2,000 (36%) were called active. About 18% were inconclusive and are not listed. No stated cut-off is given here; in the data, active means normalized growth mostly below about 0.91 (no sharp cut-off); inconclusive means no clear call, values can overlap the other calls; inactive means mostly above about 0.92. This is one part of the list. More than one record can exist for a structure, and the calls need not agree.
# Assay: chemical genetic growth profiling, strain panel (AID 1159580);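 further: tested at 20 µM; growth read once vehicle control cultures reached saturation at 30 °C; 1 = growth at the plate median or of vehicle wells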
# Conditions: S. cerevisiae deletion strains, growth OD
# [1] = locus YBR021W, strain FUR4, stronger effect = lower value
# [2] = locus YBR229C, strain ROT2, stronger effect = lower value
# [3] = locus YCL029C, strain bik1, stronger effect = lower value
# [4] = locus YDL035C, strain GPR1, stronger effect = lower value
# [5] = locus YDL074C, strain BRE1, stronger effect = lower value
# [6] = locus YDL101C, strain DUN1, stronger effect = lower value
# [7] = locus YDL185W, strain tfp1, stronger effect = lower value
# [8] = locus YDL192W, strain arf1, stronger effect = lower value
# [9] = locus YDR101C, strain arx1, stronger effect = lower value
# [10] = locus YDR162C, strain NBP2, stronger effect = lower value
# [11] = locus YDR318W, strain mcm21, stronger effect = lower value
# [12] = locus YDR388W, stronger effect = lower value
# [13] = locus YDR502C, strain sam2, stronger effect = lower value
# [14] = locus YEL061C, strain CIN8, stronger effect = lower value
# [15] = locus YER110C, stronger effect = lower value
# [16] = locus YER155C, strain BEM2, stronger effect = lower value
# [17] = locus YER167W, strain BCK2, stronger effect = lower value
# [18] = locus YGL078C, strain dbp3, stronger effect = lower value
# [19] = locus YGL086W, strain mad1, stronger effect = lower value
# [20] = locus YGL248W, strain PDE1, stronger effect = lower value
# [21] = locus YGR078C, strain PAC10, stronger effect = lower value
# [22] = locus YGR135W, strain pre9, stronger effect = lower value
# [23] = locus YGR252W, strain gcn5, stronger effect = lower value
# [24] = locus YHR030C, strain SLT2, stronger effect = lower value
# [25] = locus YHR079C, strain IRE1 (second series), stronger effect = lower value
# [26] = locus YHR094C, strain hxt1, stronger effect = lower value
# [27] = locus YHR129C, strain ARP1, stronger effect = lower value
# [28] = locus YHR200W, strain rpn10, stronger effect = lower value
# [29] = locus YIL066C, strain RNR3, stronger effect = lower value
# [30] = locus YIL073C, strain SPO22, stronger effect = lower value
# [31] = locus YIL125W, strain kgd1, stronger effect = lower value
# [32] = locus YIR030C, strain dcg1, stronger effect = lower value
# [33] = locus YJL095W, strain BCK1, stronger effect = lower value
# [34] = locus YJL134W, strain LCB3, stronger effect = lower value
# [35] = locus YJL168C, strain set2, stronger effect = lower value
# [36] = locus YJL187C, strain SWE1 (second series), stronger effect = lower value
# [37] = locus YJR043C, strain POL32, stronger effect = lower value
# [38] = locus YKL009W, strain mrt4, stronger effect = lower value
# [39] = locus YKL068W, stronger effect = lower value
# [40] = locus YKL085W, strain MDH1 (second series), stronger effect = lower value
# [41] = locus YKL085W, strain MDH1, stronger effect = lower value
# [42] = locus YKL190W, strain CNB1, stronger effect = lower value
# [43] = locus YKR001C, strain vps1, stronger effect = lower value
# [44] = locus YLR039C, strain RIC1, stronger effect = lower value
# [45] = locus YLR058C, strain SHM2, stronger effect = lower value
# [46] = locus YLR102C, strain apc9, stronger effect = lower value
# [47] = locus YLR262C, strain YPT6, stronger effect = lower value
# [48] = locus YLR268W, strain sec22, stronger effect = lower value
# [49] = locus YLR330W, strain CHS5, stronger effect = lower value
# [50] = locus YLR342W, strain FKS1 (second series), stronger effect = lower value
# [51] = locus YLR371W, strain rom2, stronger effect = lower value
# [52] = locus YLR418C, strain cdc73, stronger effect = lower value
# [53] = locus YML016C, strain PPZ1, stronger effect = lower value
# [54] = locus YML032C, strain rad52, stronger effect = lower value
# [55] = locus YML124C, strain tub3, stronger effect = lower value
# [56] = locus YMR078C, strain ctf18, stronger effect = lower value
# [57] = locus YMR223W, strain ubp8, stronger effect = lower value
# [58] = locus YMR263W, strain SAP30, stronger effect = lower value
# [59] = locus YMR307W, strain GAS1, stronger effect = lower value
# [60] = locus YNL067W, strain RPL9B, stronger effect = lower value
# [61] = locus YNL233W, strain BNI4, stronger effect = lower value
# [62] = locus YNL250W, strain rad50, stronger effect = lower value
# [63] = locus YNL271C, strain bni1, stronger effect = lower value
# [64] = locus YNL298W, strain CLA4, stronger effect = lower value
# [65] = locus YNL307C, strain MCK1, stronger effect = lower value
# [66] = locus YNR052C, strain pop2, stronger effect = lower value
# [67] = locus YOL006C, strain TOP1, stronger effect = lower value
# [68] = locus YOL147C, strain pex11, stronger effect = lower value
# [69] = locus YOR061W, strain CKA2, stronger effect = lower value
# [70] = locus YOR069W, strain VPS5, stronger effect = lower value
# [71] = locus YOR136W, strain idh2, stronger effect = lower value
# [72] = locus YOR144C, strain elg1, stronger effect = lower value
# [73] = locus YOR184W, strain ser1, stronger effect = lower value
# [74] = locus YOR316C, strain cot1, stronger effect = lower value
# [75] = locus YPL055C, strain LGE1, stronger effect = lower value
# [76] = locus YPR119W, strain clb2, stronger effect = lower value
# [77] = locus YPR141C, strain kar3, stronger effect = lower value
# [78] = locus YPR163C, strain tif3, stronger effect = lower value
# [79] = locus YPR167C, strain met16, stronger effect = lower value
# [80] = strain wtn01, stronger effect = lower value
structure (smiles),measurement,setting,value
COc1ccc(-c2coc3cc(OC)ccc3c2=O)cc1,normalized growth,"locus YAL013W, strain DEP1, stronger effect = lower value",0.933 (inactive)
same,normalized growth,[1],1.02 (inactive)
same,normalized growth,[2],0.908 (active)
same,normalized growth,[3],0.929 (inactive)
same,normalized growth,[4],0.905 (inactive)
same,normalized growth,[5],0.839 (inactive)
same,normalized growth,[6],0.891 (active)
same,normalized growth,[7],0.896 (active)
same,normalized growth,[8],0.898 (active)
same,normalized growth,[9],0.92 (inactive)
same,normalized growth,"locus YDR150W, strain NUM1, stronger effect = lower value",0.94 (inactive)
same,normalized growth,[10],0.607 (active)
same,normalized growth,[11],0.912 (active)
same,normalized growth,[12],0.92 (active)
same,normalized growth,[13],0.907 (active)
same,normalized growth,[14],0.917 (active)
same,normalized growth,[15],0.907 (inactive)
same,normalized growth,[16],1.01 (inactive)
same,normalized growth,[17],0.906 (inactive)
same,normalized growth,[18],0.936 (inactive)
same,normalized growth,[19],0.906 (active)
same,normalized growth,[20],0.876 (active)
same,normalized growth,[21],0.811 (active)
same,normalized growth,[22],0.89 (active)
same,normalized growth,[23],0.851 (inactive)
same,normalized growth,[24],0.973 (inactive) and 0.882 (active)
same,normalized growth,[25],0.922 (active)
same,normalized growth,"locus YHR079C, strain IRE1, stronger effect = lower value",0.976 (inactive)
same,normalized growth,[26],0.949 (inactive)
same,normalized growth,[27],0.915 (active)
same,normalized growth,[28],0.906 (active)
same,normalized growth,[29],0.807 (active)
same,normalized growth,[30],0.783 (inactive)
same,normalized growth,[31],0.941 (inactive)
same,normalized growth,[32],0.931 (inactive)
same,normalized growth,[33],0.983 (inactive) and 0.669 (active)
same,normalized growth,[34],0.941 (inactive)
same,normalized growth,[35],0.936 (inactive)
same,normalized growth,[36],0.891 (inactive)
same,normalized growth,[37],0.885 (inactive)
same,normalized growth,"locus YJR066W, strain TOR1, stronger effect = lower value",0.9 (inactive)
same,normalized growth,"locus YJR075W, strain HOC1, stronger effect = lower value",0.913 (inactive)
same,normalized growth,[38],0.92 (inactive)
same,normalized growth,[39],0.93 (active)
same,normalized growth,[40],0.928 (active)
same,normalized growth,[41],0.928 (active)
same,normalized growth,[42],0.933 (inactive)
same,normalized growth,[43],0.644 (active)
same,normalized growth,[44],0.48 (active)
same,normalized growth,[45],0.906 (inactive)
same,normalized growth,[46],0.941 (inactive)
same,normalized growth,"locus YLR113W, strain HOG1, stronger effect = lower value",0.984 (inactive)
same,normalized growth,[47],0.468 (active)
same,normalized growth,[48],0.919 (inactive)
same,normalized growth,[49],0.874 (active)
same,normalized growth,[50],0.763 (active)
same,normalized growth,[51],0.933 (inactive)
same,normalized growth,[52],0.736 (active)
same,normalized growth,[53],0.922 (inactive)
same,normalized growth,[54],0.942 (inactive)
same,normalized growth,[55],0.925 (active)
same,normalized growth,[56],0.929 (inactive)
same,normalized growth,[57],0.911 (inactive)
same,normalized growth,[58],0.898 (inactive)
same,normalized growth,[59],0.658 (inactive)
same,normalized growth,[60],0.886 (inactive)
same,normalized growth,"locus YNL183C, strain NPR1, stronger effect = lower value",0.921 (inactive)
same,normalized growth,[61],0.888 (inactive)
same,normalized growth,[62],0.943 (inactive)
same,normalized growth,[63],0.918 (active)
same,normalized growth,[64],0.906 (active)
same,normalized growth,[65],0.543 (active)
same,normalized growth,"locus YNL322C, strain KRE1, stronger effect = lower value",0.936 (inactive)
same,normalized growth,[66],0.928 (inactive)
same,normalized growth,[67],0.589 (inactive)
same,normalized growth,"locus YOL012C, strain htz1",0.966 (inactive)
same,normalized growth,[68],0.922 (active)
same,normalized growth,[69],0.899 (inactive)
same,normalized growth,[70],0.937 (inactive)
same,normalized growth,[71],0.971 (inactive)
same,normalized growth,[72],0.937 (inactive)
same,normalized growth,[73],0.783 (active)
same,normalized growth,"locus YOR231W, strain MKK1, stronger effect = lower value",0.982 (inactive)
same,normalized growth,[74],0.928 (inactive)
same,normalized growth,[75],0.836 (inactive)
same,normalized growth,"locus YPL256C, strain CLN2, stronger effect = lower value",0.968 (inactive)
same,normalized growth,[76],0.947 (inactive)
same,normalized growth,[77],0.921 (inactive)
same,normalized growth,[78],0.772 (active)
same,normalized growth,[79],0.943 (inactive)
same,normalized growth,[80],0.91 (inactive)
COc1ccccc1-c1coc2cc(O)ccc2c1=O,normalized growth,[1],0.987 (inactive)
same,normalized growth,[2],1.01 (inactive)
same,normalized growth,[3],1 (inactive)
same,normalized growth,[4],0.983 (inactive)
same,normalized growth,[5],1.02 (inactive)
same,normalized growth,[6],0.995 (inactive)
same,normalized growth,"locus YDL134C, strain PPH21, stronger effect = lower value",0.963 (inactive)
same,normalized growth,[7],0.999 (inactive)
same,normalized growth,[8],1 (inactive)
same,normalized growth,[9],0.996 (inactive)
same,normalized growth,[10],0.986 (inactive)
same,normalized growth,[11],1.01 (inactive)
same,normalized growth,[12],1.03 (inactive)
same,normalized growth,[13],1.02 (inactive)
same,normalized growth,[14],1.02 (inactive)
same,normalized growth,[15],1.02 (inactive)
same,normalized growth,[16],1.02 (inactive)
same,normalized growth,[17],1.03 (inactive)
same,normalized growth,[18],1 (inactive)
same,normalized growth,[19],1.01 (inactive)
same,normalized growth,[20],1.01 (inactive)
same,normalized growth,[21],0.995 (inactive)
same,normalized growth,[22],0.999 (inactive)
same,normalized growth,[23],0.88 (inactive)
same,normalized growth,[24],1.02 (inactive)
same,normalized growth,[25],1.02 (inactive)
same,normalized growth,[26],1.02 (inactive)
same,normalized growth,[27],1.03 (inactive)
same,normalized growth,[28],1.03 (inactive)
same,normalized growth,[29],1.01 (inactive)
same,normalized growth,[30],1.05 (inactive)
same,normalized growth,[31],1.02 (inactive)
same,normalized growth,[32],1.01 (inactive)
same,normalized growth,[33],1.04 (inactive)
same,normalized growth,[34],1.02 (inactive)
same,normalized growth,[35],1.02 (inactive)
same,normalized growth,[36],0.998 (inactive)
same,normalized growth,[37],0.971 (inactive)
same,normalized growth,[38],0.993 (inactive)
same,normalized growth,[39],1 (inactive)
same,normalized growth,[40],1 (inactive)
same,normalized growth,[41],1 (inactive)
same,normalized growth,[42],1.02 (inactive)
same,normalized growth,[43],0.979 (inactive)
same,normalized growth,[44],1.03 (inactive)
same,normalized growth,[45],1.01 (inactive)
same,normalized growth,[46],1.01 (inactive)
same,normalized growth,[47],0.991 (inactive)
same,normalized growth,[48],0.997 (inactive)
same,normalized growth,[49],1.03 (inactive)
same,normalized growth,[50],0.992 (inactive)
same,normalized growth,[51],1.02 (inactive)
same,normalized growth,[52],0.969 (inactive)
same,normalized growth,[53],1.04 (inactive)
same,normalized growth,[54],1.02 (inactive)
same,normalized growth,[55],1.01 (inactive)
same,normalized growth,[56],1.01 (inactive)
same,normalized growth,[57],0.999 (inactive)
same,normalized growth,[58],1 (inactive)
same,normalized growth,[59],0.909 (inactive)
same,normalized growth,[60],0.987 (inactive)
same,normalized growth,[61],1.02 (inactive)
same,normalized growth,[62],1.02 (inactive)
same,normalized growth,[63],1.02 (inactive)
same,normalized growth,[64],1 (inactive)
same,normalized growth,[65],1.02 (inactive)
same,normalized growth,[66],1.01 (inactive)
same,normalized growth,[67],1.08 (inactive)
same,normalized growth,"locus YOL012C, strain htz1",1.12 (inactive)
same,normalized growth,[68],1.01 (inactive)
same,normalized growth,[69],1.01 (inactive)
same,normalized growth,[70],1.02 (inactive)
same,normalized growth,[71],1.03 (inactive)
same,normalized growth,[72],0.999 (inactive)
same,normalized growth,[73],0.981 (inactive)
same,normalized growth,[74],1.03 (inactive)
same,normalized growth,[75],1 (inactive)
same,normalized growth,"locus YPL241C, strain CIN2, stronger effect = lower value",0.996 (inactive)
same,normalized growth,[76],1 (inactive)
same,normalized growth,[77],1.01 (inactive)
same,normalized growth,[78],1.02 (inactive)
same,normalized growth,[79],1.01 (inactive)
same,normalized growth,[80],0.986 (inactive)
